Test results reported in PubChem BioAssay (NCI).
This is part of a sample that, as a whole, favours compounds with a hit. Of some 79,000 tested, about 15% had one in any assay. Activity calls are given as the source filed them. Rule as the data show it: active = growth inhibition above about 70%; inactive = the rest.

Experiments:
[1] = NCI Yeast Anticancer Drug Screen. Data for the wt2 strain (AID 169);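 also: 0% = growth of vehicle-treated yeast cultures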; details: S. cerevisiae wt2 strain growth inhibition, stronger effect = higher value
Outline: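 Treated yeast vs. vehicle-treated yeast: growth inhibition determined.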

[2] = NCI Yeast Anticancer Drug Screen. Data for the sgs1 strain (AID 173);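 also: 0% = growth of vehicle-only control cultures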; details: S. cerevisiae sgs1 mutant, stronger effect = higher value
Outline: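 A genetically defined yeast mutant is incubated with the test compound, and its growth is compared to that of the same strain given vehicle.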

[3] = NCI Yeast Anticancer Drug Screen. Data for the mlh1 rad18 strain (AID 175); details: S. cerevisiae mlh1 rad18 strain growth inhibition, stronger effect = higher value
Outline: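 Steps: expose repair-defective yeast to compound; measure growth; express inhibition against vehicle-treated controls.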

[4] = NCI Yeast Anticancer Drug Screen. Data for the rad18 strain (AID 177); details: S. cerevisiae rad18 mutant growth inhibition, stronger effect = higher value
Outline: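 Measured value is growth inhibition of a yeast strain bearing a DNA repair alteration, referenced to vehicle-treated cells.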

[5] = NCI Yeast Anticancer Drug Screen. Data for the rad52 strain (AID 147);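 also: 0% = growth of vehicle-treated control cultures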; details: S. cerevisiae rad52 mutant growth inhibition, stronger effect = higher value
Outline: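 Here a repair-compromised yeast strain receives each compound; its growth is then quantified and normalised to vehicle-only controls.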

[6] = NCI Yeast Anticancer Drug Screen. Data for the wt1 strain (AID 149);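 also: 0% = growth of vehicle-treated wt1 cultures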; details: S. cerevisiae wt1 strain (SPY 50644) growth inhibition, stronger effect = higher value
Outline: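 Yeast wt1 strain exposed to compounds; growth inhibition measured relative to vehicle-treated controls.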

[7] = NCI Yeast Anticancer Drug Screen. Data for the rad50EPP+ strain (AID 151);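 also: 0% = growth of vehicle-treated control cultures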; details: S. cerevisiae rad50 mutant strain, stronger effect = higher value
Outline: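 Read-out is yeast growth inhibition relative to vehicle; cells used were the rad50EPP+ strain.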

[8] = NCI Yeast Anticancer Drug Screen. Data for the mgt1 strain (AID 153); details: S. cerevisiae mgt1 mutant growth inhibition, stronger effect = higher value
Outline: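 Measured: inhibition of mgt1 yeast growth by compound, normalized to vehicle-treated cultures.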

[9] = NCI Yeast Anticancer Drug Screen. Data for the rad50 strain (AID 155);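 also: 0% = growth of vehicle-only cultures of the same strain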; details: S. cerevisiae rad50 strain growth inhibition, stronger effect = higher value
Outline: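 Yeast carrying a defined DNA repair defect were exposed to test compounds, and growth was compared with vehicle-treated controls to give percent inhibition.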

[10] = NCI Yeast Anticancer Drug Screen. Data for the mec2-1 strain (AID 157); details: S. cerevisiae mec2-1 strain, stronger effect = higher value
Outline: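 Using mec2-1 yeast: add compound, measure growth, express inhibition versus vehicle-treated cultures.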

[11] = NCI Yeast Anticancer Drug Screen. Data for the rad14 strain (AID 159);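 also: 0% = growth of vehicle-treated control cultures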; details: S. cerevisiae rad14 strain growth inhibition, stronger effect = higher value
Outline: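 Yeast cells carrying a defined DNA-repair defect were exposed to compounds, and growth inhibition was calculated relative to vehicle-treated control cultures.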

[12] = NCI Yeast Anticancer Drug Screen. Data for the sgs1 mgt1 strain (AID 161);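 also: 0% = growth of cultures given vehicle only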; details: S. cerevisiae sgs1 mgt1 strain, stronger effect = higher value
Outline: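 This yeast growth screen uses a strain with defined DNA-repair lesions; compound-treated growth is compared with vehicle-treated growth.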

[13] = NCI Yeast Anticancer Drug Screen. Data for the CLN2oe strain (AID 163);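 also: 0% = growth of vehicle-only control cultures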; details: S. cerevisiae CLN2oe strain, stronger effect = higher value
Outline: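 Whole-cell yeast growth assay. A strain engineered for altered cell-cycle control received compound, and inhibition relative to vehicle-treated cultures was recorded.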

[14] = NCI Yeast Anticancer Drug Screen. Data for the cln2 rad14 strain (AID 165);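 also: 0% = growth equal to vehicle treated cultures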; details: S. cerevisiae cln2 rad14 strain, stronger effect = higher value
Outline: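 Yeast strain cln2 rad14, bearing defects in cell cycle control and DNA repair, serves as the test system; values reflect growth inhibition compared with vehicle.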

[15] = NCI Yeast Anticancer Drug Screen. Data for the bub3 strain (AID 167); details: S. cerevisiae bub3 mutant strain, stronger effect = higher value
Outline: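 Compounds were applied to a genetically altered yeast strain carrying a cell-cycle control defect. Growth inhibition was scored against vehicle-treated controls.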

[16] = at 5.0 µM (retest, dose inferred, filed as 0.5)
[17] = at 50.0 µM (retest, dose inferred, filed as 5.0)

Measured: growth inhibition

CC(C)C1=CCC2C(=C1)CCC1C(C)(C(=O)O)CCCC21C (centres undefined) (tested in a mixture with another compound)
inactive: [1]; at 1.2 µM -60% | [1]; at 3.7 µM -40% | [1]; at 11.0 µM -56% | [1]; at 33.0 µM 63% | [2]; at 1.2 µM 18% | [2]; at 3.7 µM 24% | [2]; at 11.0 µM 23% | [2]; at 33.0 µM 43% | [3]; [16] 40% | [4]; at 1.2 µM -5% | [4]; at 3.7 µM -9% | [4]; at 11.0 µM -20% | [4]; at 33.0 µM 15%
active: [1]; at 100.0 µM 93% | [2]; at 100.0 µM 96% | [3]; [17] 98% | [3]; at 50.0 µM 76.5% | [4]; at 100.0 µM 88%

CCOC(=O)C(NC(=O)c1ccccc1)(N1CCN(c2cc3c(cc2F)c(=O)c(C(=O)O)cn3C2CC2)CC1)C(F)(F)F (centres undefined)
active: [5]; at 100.0 µM 75% | [9]; [17] 76% | [9]; at 50.0 µM 74.6% | [9]; at 100.0 µM 79%
inactive: [5]; at 1.2 µM -1% | [5]; at 3.7 µM 2% | [5]; at 11.0 µM 11% | [5]; at 33.0 µM 35% | [6]; at 1.2 µM -2% | [6]; at 3.7 µM -1% | [6]; at 11.0 µM -1% | [6]; at 33.0 µM 0% | [6]; at 100.0 µM 2% | [7]; at 1.2 µM -1% | [7]; at 3.7 µM 0% | [7]; at 11.0 µM 1% | [7]; at 33.0 µM 2% | [7]; at 100.0 µM 14% | [8]; at 1.2 µM 1% | [8]; at 3.7 µM 1% | [8]; at 11.0 µM 0% | [8]; at 33.0 µM 1% | [8]; at 100.0 µM 2% | [9]; at 1.2 µM 0% | [9]; at 3.7 µM 5% | [9]; [16] -7% | [9]; at 11.0 µM 14% | [9]; at 33.0 µM 47% | [10]; at 1.2 µM -1% | [10]; at 3.7 µM -2% | [10]; [16] -6% | [10]; at 11.0 µM 0% | [10]; at 33.0 µM 2% | [10]; [17] -27% | [10]; at 50.0 µM 3.05% | [10]; at 100.0 µM 3% | [11]; at 1.2 µM 0% | [11]; at 3.7 µM 2% | [11]; at 11.0 µM 4% | [11]; at 33.0 µM 3% | [11]; at 100.0 µM 2% | [12]; [16] -6% | [12]; [17] -15% | [12]; at 50.0 µM -4.1% | [13]; at 1.2 µM -1% | [13]; at 3.7 µM 3% | [13]; at 11.0 µM 2% | [13]; at 33.0 µM 6% | [13]; at 100.0 µM 9% | [14]; [16] 41% | [14]; [17] -13% | [14]; at 50.0 µM 18.5% | [15]; at 1.2 µM -1% | [15]; at 3.7 µM 2% | [15]; [16] -15% | [15]; at 11.0 µM 3% | [15]; at 33.0 µM -39% | [15]; [17] 3% | [15]; at 50.0 µM -16.1% | [15]; at 100.0 µM 3% | [1]; at 1.2 µM -1% | [1]; at 3.7 µM -2% | [1]; at 11.0 µM -2% | [1]; at 33.0 µM -2% | [1]; at 100.0 µM 1% | [3]; [16] -21% | [3]; [17] 12% | [3]; at 50.0 µM -1.95% | [4]; at 1.2 µM -3% | [4]; at 3.7 µM -1% | [4]; at 11.0 µM 0% | [4]; at 33.0 µM 2% | [4]; at 100.0 µM 6%

S=C(N/N=C/c1ccccn1)Nc1ccc(Cl)cc1
active: [9]; [17] 95% | [10]; [16] 71% | [10]; [17] 95% | [11]; at 100.0 µM 80% | [12]; [17] 96% | [12]; at 50.0 µM 83.8% | [13]; at 100.0 µM 79% | [14]; [17] 90% | [14]; at 50.0 µM 71.9% | [15]; [17] 96% | [15]; at 50.0 µM 79.6% | [3]; [17] 95% | [3]; at 50.0 µM 78.8%
inactive: [5]; at 1.2 µM -5% | [5]; at 3.7 µM -5% | [5]; at 11.0 µM -3% | [5]; at 33.0 µM 15% | [5]; at 100.0 µM 59% | [6]; at 1.2 µM -7% | [6]; at 3.7 µM -5% | [6]; at 11.0 µM -5% | [6]; at 33.0 µM 8% | [6]; at 100.0 µM 42% | [7]; at 1.2 µM -3% | [7]; at 3.7 µM -3% | [7]; at 11.0 µM 1% | [7]; at 33.0 µM -6% | [7]; at 100.0 µM -12% | [8]; at 1.2 µM -7% | [8]; at 3.7 µM -7% | [8]; at 11.0 µM 9% | [8]; at 33.0 µM 16% | [8]; at 100.0 µM 59% | [9]; at 1.2 µM -5% | [9]; at 3.7 µM -7% | [9]; [16] -7% | [9]; at 11.0 µM -27% | [9]; at 33.0 µM 19% | [9]; at 50.0 µM 55.5% | [9]; at 100.0 µM 59% | [10]; at 1.2 µM -5% | [10]; at 3.7 µM -6% | [10]; at 11.0 µM -3% | [10]; at 33.0 µM 10% | [10]; at 50.0 µM 56.2% | [10]; at 100.0 µM 63% | [11]; at 1.2 µM -3% | [11]; at 3.7 µM 0% | [11]; at 11.0 µM 0% | [11]; at 33.0 µM 27% | [12]; [16] 27% | [13]; at 1.2 µM -3% | [13]; at 3.7 µM -14% | [13]; at 11.0 µM -12% | [13]; at 33.0 µM 11% | [14]; [16] 38% | [15]; at 1.2 µM -5% | [15]; at 3.7 µM 0% | [15]; [16] 19% | [15]; at 11.0 µM -2% | [15]; at 33.0 µM -3% | [15]; at 100.0 µM 49% | [2]; at 1.2 µM -5% | [2]; at 3.7 µM -4% | [2]; at 11.0 µM -2% | [2]; at 33.0 µM 22% | [2]; at 100.0 µM 66% | [3]; [16] 44% | [4]; at 1.2 µM -6% | [4]; at 3.7 µM -3% | [4]; at 11.0 µM -5% | [4]; at 33.0 µM 2% | [4]; at 100.0 µM 67%
